# Several values for one entry are separate records, joined by “and”; a condition that tells them apart may be missing. Identical values can stand only once.
# Experiments:
# [1] = biological target: Dual specificity protein kinase CLK3 (Homo sapiens) (UniProt P49761); details: at 1 µM;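 further: each value is the mean inhibition of CLK3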
# [2] = biological target: Dual specificity tyrosine-phosphorylation-regulated kinase 1A (Homo sapiens) (UniProt Q13627); details: at 0.1 µM
# [3] = biological target: Dual specificity tyrosine-phosphorylation-regulated kinase 1A (Homo sapiens) (UniProt Q13627); details: at 1 µM
# [4] = biological target: Dual specificity tyrosine-phosphorylation-regulated kinase 1B (Homo sapiens) (UniProt Q9Y463); details: at 0.1 µM
# Chain of Dual specificity tyrosine-phosphorylation-regulated kinase 1B (Homo sapiens) (Q9Y463 whole entry, looked up): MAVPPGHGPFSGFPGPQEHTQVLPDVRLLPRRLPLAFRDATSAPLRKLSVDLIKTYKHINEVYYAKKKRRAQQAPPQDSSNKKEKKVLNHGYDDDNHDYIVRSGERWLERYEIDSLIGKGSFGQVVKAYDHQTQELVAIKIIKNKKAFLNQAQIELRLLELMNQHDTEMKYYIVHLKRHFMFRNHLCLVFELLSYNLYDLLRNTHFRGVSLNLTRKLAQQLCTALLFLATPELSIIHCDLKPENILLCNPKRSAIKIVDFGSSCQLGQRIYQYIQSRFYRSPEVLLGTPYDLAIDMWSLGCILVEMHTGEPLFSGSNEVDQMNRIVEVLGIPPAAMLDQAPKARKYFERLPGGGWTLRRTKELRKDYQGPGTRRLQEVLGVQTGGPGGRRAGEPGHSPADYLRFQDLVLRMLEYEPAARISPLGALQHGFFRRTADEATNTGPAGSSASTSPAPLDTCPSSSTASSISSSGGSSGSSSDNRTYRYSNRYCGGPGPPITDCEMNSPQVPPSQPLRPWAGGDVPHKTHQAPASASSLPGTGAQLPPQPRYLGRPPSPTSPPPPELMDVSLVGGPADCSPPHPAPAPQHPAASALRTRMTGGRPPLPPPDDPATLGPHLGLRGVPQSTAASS
# [5] = biological target: Dual specificity tyrosine-phosphorylation-regulated kinase 1B (Homo sapiens) (UniProt Q9Y463); details: at 1 µM
# [6] = biological target: T1, Dual specificity tyrosine-phosphorylation-regulated kinase 2 (Homo sapiens) (UniProt Q92630); details: at 0.1 µM
# T1 sequence (whole entry): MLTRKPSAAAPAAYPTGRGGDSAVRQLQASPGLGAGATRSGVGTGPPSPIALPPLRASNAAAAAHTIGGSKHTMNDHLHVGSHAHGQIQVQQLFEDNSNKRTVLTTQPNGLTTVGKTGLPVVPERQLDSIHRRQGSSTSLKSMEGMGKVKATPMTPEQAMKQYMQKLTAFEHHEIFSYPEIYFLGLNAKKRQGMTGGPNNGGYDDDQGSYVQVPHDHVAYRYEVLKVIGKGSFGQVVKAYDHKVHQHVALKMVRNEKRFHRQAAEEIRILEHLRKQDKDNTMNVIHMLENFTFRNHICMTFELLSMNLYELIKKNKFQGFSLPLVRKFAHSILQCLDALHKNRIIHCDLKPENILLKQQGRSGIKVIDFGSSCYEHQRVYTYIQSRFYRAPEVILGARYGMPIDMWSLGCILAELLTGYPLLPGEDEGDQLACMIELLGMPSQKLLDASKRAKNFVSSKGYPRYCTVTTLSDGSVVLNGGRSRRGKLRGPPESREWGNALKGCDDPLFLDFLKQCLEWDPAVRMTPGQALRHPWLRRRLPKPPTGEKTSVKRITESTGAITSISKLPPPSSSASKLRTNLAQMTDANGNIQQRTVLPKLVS
# [7] = biological target: T1, Dual specificity tyrosine-phosphorylation-regulated kinase 2 (Homo sapiens); details: at 1 µM
# [8] = biological target: Glycogen synthase kinase-3 alpha (Homo sapiens) (UniProt P49840); details: at 0.1 µM
# Chain of Glycogen synthase kinase-3 alpha (Homo sapiens) (P49840 2-483 limits assumed): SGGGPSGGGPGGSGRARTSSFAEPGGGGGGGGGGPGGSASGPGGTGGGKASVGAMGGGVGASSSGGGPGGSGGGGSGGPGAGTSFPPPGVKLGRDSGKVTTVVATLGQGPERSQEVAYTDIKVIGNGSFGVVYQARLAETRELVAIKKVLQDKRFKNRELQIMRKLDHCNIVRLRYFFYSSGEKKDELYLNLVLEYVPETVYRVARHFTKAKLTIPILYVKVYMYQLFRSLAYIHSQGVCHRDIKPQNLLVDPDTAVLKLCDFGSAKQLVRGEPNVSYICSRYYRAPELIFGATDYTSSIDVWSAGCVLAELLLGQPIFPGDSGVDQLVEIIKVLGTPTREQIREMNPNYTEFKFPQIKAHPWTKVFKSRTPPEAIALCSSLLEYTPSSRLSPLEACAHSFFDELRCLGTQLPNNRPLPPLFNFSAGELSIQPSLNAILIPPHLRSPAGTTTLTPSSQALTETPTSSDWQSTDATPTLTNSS
# [9] = biological target: Glycogen synthase kinase-3 alpha (Homo sapiens) (UniProt P49840); details: at 1 µM
# [10] = biological target: Glycogen synthase kinase-3 beta (Homo sapiens) (UniProt P49841); details: at 0.1 µM
# Chain of Glycogen synthase kinase-3 beta (Homo sapiens) (P49841 whole entry, looked up): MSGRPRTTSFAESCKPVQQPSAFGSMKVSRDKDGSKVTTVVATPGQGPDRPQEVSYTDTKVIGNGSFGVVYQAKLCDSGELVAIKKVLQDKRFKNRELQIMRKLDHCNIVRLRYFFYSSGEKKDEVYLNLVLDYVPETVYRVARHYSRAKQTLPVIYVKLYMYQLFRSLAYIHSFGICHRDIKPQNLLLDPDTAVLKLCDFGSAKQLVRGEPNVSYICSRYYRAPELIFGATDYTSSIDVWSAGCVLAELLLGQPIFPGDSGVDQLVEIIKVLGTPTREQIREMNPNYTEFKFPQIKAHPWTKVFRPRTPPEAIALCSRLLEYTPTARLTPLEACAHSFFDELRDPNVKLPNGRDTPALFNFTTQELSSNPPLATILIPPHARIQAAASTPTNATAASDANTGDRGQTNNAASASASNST
# [11] = biological target: Glycogen synthase kinase-3 beta (Homo sapiens) (UniProt P49841); details: at 1 µM
# [12] = biological target: Homeodomain-interacting protein kinase 1 (Homo sapiens) (UniProt Q86Z02); details: at 0.1 µM
# Chain of Homeodomain-interacting protein kinase 1 (Homo sapiens) (Q86Z02 whole entry, looked up): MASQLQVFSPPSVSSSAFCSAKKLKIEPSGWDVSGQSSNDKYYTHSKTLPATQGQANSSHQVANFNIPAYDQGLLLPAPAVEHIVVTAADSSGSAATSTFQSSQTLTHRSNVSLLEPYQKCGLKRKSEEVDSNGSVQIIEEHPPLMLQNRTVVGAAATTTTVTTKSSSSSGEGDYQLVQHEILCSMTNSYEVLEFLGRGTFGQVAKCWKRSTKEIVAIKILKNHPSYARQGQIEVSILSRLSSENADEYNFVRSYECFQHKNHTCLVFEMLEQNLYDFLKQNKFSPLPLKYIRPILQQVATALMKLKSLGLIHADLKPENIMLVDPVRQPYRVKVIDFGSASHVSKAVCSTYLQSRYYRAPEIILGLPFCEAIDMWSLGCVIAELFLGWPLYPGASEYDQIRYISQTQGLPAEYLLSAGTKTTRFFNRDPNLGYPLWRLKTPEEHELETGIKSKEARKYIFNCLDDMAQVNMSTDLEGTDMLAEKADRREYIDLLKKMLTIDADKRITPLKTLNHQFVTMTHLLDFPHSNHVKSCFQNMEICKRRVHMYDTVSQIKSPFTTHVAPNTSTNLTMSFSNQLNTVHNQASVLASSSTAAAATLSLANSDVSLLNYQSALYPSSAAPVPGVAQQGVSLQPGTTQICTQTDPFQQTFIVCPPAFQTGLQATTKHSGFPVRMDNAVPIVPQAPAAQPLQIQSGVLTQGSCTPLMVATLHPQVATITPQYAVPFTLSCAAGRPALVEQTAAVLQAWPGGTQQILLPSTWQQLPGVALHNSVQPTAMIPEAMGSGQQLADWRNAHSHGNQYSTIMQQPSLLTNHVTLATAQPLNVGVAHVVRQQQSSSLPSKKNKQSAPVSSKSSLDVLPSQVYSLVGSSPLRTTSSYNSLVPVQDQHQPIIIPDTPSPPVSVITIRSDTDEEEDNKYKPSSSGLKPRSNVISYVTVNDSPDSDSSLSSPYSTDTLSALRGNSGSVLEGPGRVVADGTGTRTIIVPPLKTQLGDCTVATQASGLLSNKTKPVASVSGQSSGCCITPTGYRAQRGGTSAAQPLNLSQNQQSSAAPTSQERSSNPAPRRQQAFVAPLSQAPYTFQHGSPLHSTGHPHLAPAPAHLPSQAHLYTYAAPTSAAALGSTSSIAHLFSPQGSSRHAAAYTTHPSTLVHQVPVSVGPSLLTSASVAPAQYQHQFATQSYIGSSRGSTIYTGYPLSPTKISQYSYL
# [13] = biological target: Homeodomain-interacting protein kinase 1 (Homo sapiens) (UniProt Q86Z02); details: at 1 µM
# [14] = biological target: T2, Homeodomain-interacting protein kinase 4 (Homo sapiens) (UniProt Q8NE63); details: at 0.1 µM
# T2 sequence (whole entry): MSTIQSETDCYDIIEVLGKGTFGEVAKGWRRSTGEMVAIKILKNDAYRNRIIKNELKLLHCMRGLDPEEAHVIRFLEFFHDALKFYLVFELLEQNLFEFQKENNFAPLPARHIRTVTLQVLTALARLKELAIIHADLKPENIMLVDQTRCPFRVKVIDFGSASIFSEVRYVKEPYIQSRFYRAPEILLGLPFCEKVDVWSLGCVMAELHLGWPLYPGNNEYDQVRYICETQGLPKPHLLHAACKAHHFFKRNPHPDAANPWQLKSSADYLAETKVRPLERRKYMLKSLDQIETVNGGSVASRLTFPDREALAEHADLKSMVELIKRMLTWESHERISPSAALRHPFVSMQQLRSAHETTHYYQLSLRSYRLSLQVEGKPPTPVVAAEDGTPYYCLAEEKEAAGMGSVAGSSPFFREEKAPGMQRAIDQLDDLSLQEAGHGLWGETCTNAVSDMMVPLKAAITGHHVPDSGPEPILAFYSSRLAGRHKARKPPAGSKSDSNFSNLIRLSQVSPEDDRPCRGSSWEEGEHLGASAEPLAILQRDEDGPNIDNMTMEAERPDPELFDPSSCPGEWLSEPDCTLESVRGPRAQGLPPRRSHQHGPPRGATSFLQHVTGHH
# [15] = biological target: T2, Homeodomain-interacting protein kinase 4 (Homo sapiens); details: at 1 µM
# [16] = biological target: Mitogen-activated protein kinase 9 (Homo sapiens) (UniProt P45984); details: at 0.1 µM
# Chain of Mitogen-activated protein kinase 9 (Homo sapiens) (P45984 whole entry, looked up): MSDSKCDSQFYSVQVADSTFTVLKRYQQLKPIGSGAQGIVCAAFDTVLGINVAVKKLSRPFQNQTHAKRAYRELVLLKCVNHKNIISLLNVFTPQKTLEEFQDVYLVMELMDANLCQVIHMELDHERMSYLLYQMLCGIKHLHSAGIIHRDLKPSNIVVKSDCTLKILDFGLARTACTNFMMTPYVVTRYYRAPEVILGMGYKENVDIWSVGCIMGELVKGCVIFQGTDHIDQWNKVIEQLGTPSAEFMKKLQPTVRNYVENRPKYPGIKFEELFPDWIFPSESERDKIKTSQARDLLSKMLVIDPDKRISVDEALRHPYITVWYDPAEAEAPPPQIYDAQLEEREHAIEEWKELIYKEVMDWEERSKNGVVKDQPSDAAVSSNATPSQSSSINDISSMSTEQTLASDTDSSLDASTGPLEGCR
# [17] = biological target: Mitogen-activated protein kinase 9 (Homo sapiens) (UniProt P45984); details: at 1 µM
# [18] = biological target: Mitogen-activated protein kinase 1 (Homo sapiens) (UniProt P28482); details: at 0.1 µM
# Chain of Mitogen-activated protein kinase 1 (Homo sapiens) (P28482 whole entry): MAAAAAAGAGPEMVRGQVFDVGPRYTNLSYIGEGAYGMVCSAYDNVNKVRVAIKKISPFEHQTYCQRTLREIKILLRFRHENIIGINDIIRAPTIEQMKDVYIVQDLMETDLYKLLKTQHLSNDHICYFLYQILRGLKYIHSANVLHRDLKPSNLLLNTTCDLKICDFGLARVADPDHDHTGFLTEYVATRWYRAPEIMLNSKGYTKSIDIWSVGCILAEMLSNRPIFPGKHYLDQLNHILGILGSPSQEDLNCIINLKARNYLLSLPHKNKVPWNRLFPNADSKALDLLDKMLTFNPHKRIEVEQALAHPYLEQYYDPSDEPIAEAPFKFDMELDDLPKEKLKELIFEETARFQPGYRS
# [19] = biological target: Mitogen-activated protein kinase 1 (Homo sapiens) (UniProt P28482); details: at 1 µM
# [20] = biological target: Mitogen-activated protein kinase 3 (Homo sapiens) (UniProt P27361); details: at 0.1 µM;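 further: each value is a mean inhibition figure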
# Chain of Mitogen-activated protein kinase 3 (Homo sapiens) (P27361 whole entry): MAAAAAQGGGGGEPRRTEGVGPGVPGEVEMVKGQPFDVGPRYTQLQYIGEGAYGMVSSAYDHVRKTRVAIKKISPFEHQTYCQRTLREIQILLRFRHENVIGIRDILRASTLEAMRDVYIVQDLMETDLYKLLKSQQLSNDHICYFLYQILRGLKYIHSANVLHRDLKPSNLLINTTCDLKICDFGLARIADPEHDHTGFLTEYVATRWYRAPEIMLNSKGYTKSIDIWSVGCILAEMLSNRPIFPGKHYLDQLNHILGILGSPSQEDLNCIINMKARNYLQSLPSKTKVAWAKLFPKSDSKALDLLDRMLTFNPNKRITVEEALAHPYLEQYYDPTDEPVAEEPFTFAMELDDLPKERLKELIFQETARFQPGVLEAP
# Chain of Dual specificity protein kinase CLK3 (Homo sapiens) (P49761 whole entry, looked up): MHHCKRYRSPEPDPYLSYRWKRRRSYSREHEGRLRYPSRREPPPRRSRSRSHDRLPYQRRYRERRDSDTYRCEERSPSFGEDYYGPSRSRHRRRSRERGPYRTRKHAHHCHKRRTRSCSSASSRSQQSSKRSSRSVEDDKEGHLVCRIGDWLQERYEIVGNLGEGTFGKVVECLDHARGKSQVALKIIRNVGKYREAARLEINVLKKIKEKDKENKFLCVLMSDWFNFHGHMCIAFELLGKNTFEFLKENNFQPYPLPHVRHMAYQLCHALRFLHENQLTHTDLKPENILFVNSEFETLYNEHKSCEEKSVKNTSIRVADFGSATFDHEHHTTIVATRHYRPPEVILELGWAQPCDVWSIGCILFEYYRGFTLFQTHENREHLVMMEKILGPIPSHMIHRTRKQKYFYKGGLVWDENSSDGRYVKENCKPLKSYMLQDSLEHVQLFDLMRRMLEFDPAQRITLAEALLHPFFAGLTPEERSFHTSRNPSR
SMILES,inhibition [1],inhibition [2],inhibition [3],inhibition [4],inhibition [5],inhibition [6],inhibition [7],inhibition [8],inhibition [9],inhibition [10],inhibition [11],inhibition [12],inhibition [13],inhibition [14],inhibition [15],inhibition [16],inhibition [17],inhibition [18],inhibition [19],inhibition [20]
Nc1ncnc2occ(-c3ccc(NC(=O)Nc4cc(C(F)(F)F)ccc4F)cc3)c12,2.26% and 0.21%,1.15% and 1.58%,4.22% and 0.86%,1.3% and 0.83%,2.57% and 1.79%,2.49% and -1.01%,3.45% and -1.47%,7.6% and 1.13%,17.5% and 6.32%,7.23% and 1.21%,17% and 5.38%,5.43% and -2.68%,37.4% and 21.6%,60.9% and 51.1%,78.3% and 77.3%,4.06% and -9.27%,21.3% and 4.35%,1.97% and -3.05%,1.72% and -1.67%,0.93% and 0.1%
NS(=O)(=O)c1cccc(N/C=C2\C(=O)Nc3ccccc32)c1,3.43%,4.67%,7.61%,1.69%,4.25%,3.56%,9.5%,4.32%,20%,3.36%,19.7%,-0.03%,2.88%,0.43%,4.51%,7.2%,10.9%,2.99%,4.54%,1.72%
O=C(O[C@H]1CN[C@H](C#Cc2cc3ncnc(Nc4ccc5c(ccn5Cc5cc(F)ccc5F)c4)c3s2)C1)N1CCOCC1,1.89%,2.29%,4.73%,0.4%,-1.92%,3.27%,2.77%,3.38%,6.08%,1.76%,5.52%,0.14%,-1.46%,0.47%,2.6%,5.66%,5.74%,3.73%,5.12%,4.98%
COc1c(C(N)=O)cc(-c2ccc(Cl)cc2)cc1-c1ccc(S(N)(=O)=O)cc1,0.31%,3.11%,4.97%,-0.92%,-0.01%,3.75%,8.4%,1.76%,2.57%,0.69%,2.65%,-1.29%,-0.59%,0.4%,1.94%,3.46%,8.22%,5.87%,5.86%,4.58%
COc1ccc(Nc2ncc(-c3ccccc3)o2)cc1OC,5.65%,8.15%,12%,9%,10.9%,0.67%,2.48%,8.4%,38.4%,7.94%,33%,8.4%,28.6%,3.61%,22.6%,2.69%,8.77%,-0.07%,1.54%,1.12%
CC1(C)CC(n2cnc(-c3ccc(F)cc3)c2-c2ccnc(N)n2)CC(C)(C)N1,1.38%,1.54%,5.47%,0.78%,1.31%,0.23%,-0.37%,1.97%,5.81%,1.6%,6.07%,-1.4%,-0.7%,-0.06%,1.62%,-1.22%,4.24%,-0.07%,-0.08%,0.44%
CS(=O)(=O)CCNCc1ccc(-c2ccc3ncnc(Nc4ccc(OCc5ccccc5)cc4)c3c2)o1,0.48%,1.93%,4.22%,-0.07%,1.88%,5.3%,2.62%,2.32%,3.44%,1.65%,3.37%,-0.23%,3.06%,0.8%,4.91%,2.23%,2.48%,4.02%,3.85%,2.1%
Nc1nonc1-c1nc2cnccc2n1C1CC1,2.54% and -2.2%,22% and 20.1%,65.5% and 61.9%,13.7% and 10.7%,55.7% and 52.9%,4.16% and 3.22%,19.6% and 19.7%,25% and 21.2%,70.2% and 63.7%,21.5% and 17.6%,68.1% and 62.1%,0.55% and 0.39%,17.3% and 12.3%,3.8% and -0.76%,11.1% and 7.82%,3.59% and 0.44%,6.52% and 2.72%,3.14% and 2.36%,7.51% and 3.94%,4.9% and 2.96%
CCCNc1cccc(-n2ncc3c(N/N=C/c4ccncc4)ncnc32)c1,9.87%,1.44%,20.6%,0.57%,9.45%,2.85%,14.2%,31.9%,71.8%,24%,68.7%,2.78%,13.5%,4.71%,27.7%,-0.25%,6.14%,1.61%,1.54%,1.28%
c1ccc(-c2n[nH]cc2-c2ccnc(-c3ccc(OCCn4ccnc4)cc3)c2)nc1,0.82%,3.79%,5.07%,0.31%,0.62%,-0.06%,0.1%,1.15%,3.28%,1.16%,4.83%,-0.98%,-1.32%,-0.24%,2.03%,2.7%,8.69%,1.6%,1.52%,0.3%
CS(=O)(=O)CCNCc1ccoc1-c1ccc2ncnc(Nc3ccc(OCc4ccccc4)cc3)c2c1,-0.94%,1.18%,2.26%,-1.48%,-0.06%,0.79%,-1.66%,4.65%,5.47%,2.8%,4.28%,-3.84%,0.14%,0.57%,2.87%,1.1%,1.84%,0.72%,2.14%,0.52%
COc1cccc(-n2ncc3c(N/N=C/c4ccc(C(=O)NCCN(C)C)cc4)ncnc32)c1,31.7%,38.1%,71.6%,17.8%,57.1%,20.9%,66.3%,71.9%,82.7%,66.3%,79.4%,47%,78.8%,49.5%,75.8%,2.47%,3.96%,1.34%,4.38%,3.11%
Fc1ccc(Nc2nccc(-c3c(-c4ccc(C(F)(F)F)cc4)nn4ncccc34)n2)cc1F,4.71%,2.73%,5.39%,1.21%,2.44%,2.31%,3.44%,2.05%,4.32%,1.37%,3.82%,0.15%,4.43%,0.47%,3.47%,1.98%,3.63%,3.91%,4.05%,1.81%
